EBV gp42 inh: EBV gp42 inhibition; Q1HVG2; Fluorescence polarization binding assay, mP read-out; inhibition, % (tested at 21.74 µM); actives 0.42% (n = 220,000); AID 1085; in the data active = inhibition above about 50%
GLD-1 TGE inh: GLD-1-TGE RNA interaction inhibition (C. elegans). purified GLD-1 + fluorescein TGE RNA, fluorescence polarization. inhibition, % at 5.96 µM. actives 0.44% (n = 320,000). AID 2280;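 active = percent inhibition above a per-plate cutoff, the plate mean of test compounds plus 3 SD, cut at about 30% in these data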
Target sequence (Q17339 whole entry, looked up): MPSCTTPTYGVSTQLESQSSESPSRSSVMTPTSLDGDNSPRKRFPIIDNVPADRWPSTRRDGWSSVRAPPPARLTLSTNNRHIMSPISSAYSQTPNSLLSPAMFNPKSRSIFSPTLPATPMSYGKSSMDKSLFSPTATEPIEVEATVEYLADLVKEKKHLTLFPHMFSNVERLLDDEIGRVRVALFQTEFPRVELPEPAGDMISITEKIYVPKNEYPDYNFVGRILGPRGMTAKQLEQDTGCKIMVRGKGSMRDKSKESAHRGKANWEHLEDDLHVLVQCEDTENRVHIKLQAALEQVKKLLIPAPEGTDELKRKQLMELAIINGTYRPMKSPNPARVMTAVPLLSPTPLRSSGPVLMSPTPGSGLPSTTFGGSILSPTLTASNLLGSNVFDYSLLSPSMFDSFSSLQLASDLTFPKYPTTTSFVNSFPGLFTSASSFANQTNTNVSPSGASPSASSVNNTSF
BCLXL inh: inhibitors of human Bcl-xL. Q07817. GST-Bcl-xL / FITC-Bim BH3 peptide fluorescence polarization. inhibition, % at 10.9 µM. actives 0.7% (n = 320,000). AID 2129;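 active = inhibition above the mean of all tested compounds plus 3 SD, cutoff set per campaign, cut at about 30% in these data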;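 also: inhibitors lower millipolarization by displacing the labeled peptide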
Target sequence (Q07817 whole entry, looked up): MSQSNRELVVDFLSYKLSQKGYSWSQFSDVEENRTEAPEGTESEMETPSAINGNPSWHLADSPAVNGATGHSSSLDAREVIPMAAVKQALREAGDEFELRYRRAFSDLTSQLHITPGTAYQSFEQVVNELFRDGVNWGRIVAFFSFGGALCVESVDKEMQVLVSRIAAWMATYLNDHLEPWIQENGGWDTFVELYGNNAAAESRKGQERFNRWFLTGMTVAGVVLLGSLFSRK
MEX-5 binding: C. elegans MEX-5 TCR-2 RNA binding activity; MEX-5/FITC-TCR2 RNA binding, fluorescence polarization; active compounds read low; Q9XUB2; actives 0.38% (n = 300,000); activity score (negative = inhibition of binding), % at 10 µM;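 active = inhibition past about -25% in most replicates, and total fluorescence under double the plate's negative control median, limit read from the data; inconclusive = replicates evenly split on the limit, or fluorescence at least double controls; inactive = too little inhibition in most replicates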
E coli Lon inh: E. coli protease La inhibition | purified E. coli Lon protease, fluorescence polarization | P0A9M0 | actives 0.42% (n = 360,000) | inhibition, % at 7.94 µM; in the data active = inhibition above about 13%, passing the limit was not always enough
Of the large screens only hits and unclear results are named; the others gave an inactive call. A selection: hits, their analogues and other compounds. The true share with any hit is near 1.3%.

CCOC(=O)c1cc2c(=O)n3cccc(C)c3nc2n(Cc2ccco2)c1=NC(=O)c1cccnc1	none (no result: GLD-1 TGE inh, BCLXL inh, MEX-5 binding)
COc1cc(C(=O)NC(=S)NNC(=O)c2cnccn2)cc(OC)c1OC	MEX-5 binding -47
Cc1cc([N+](=O)[O-])ccc1-c1ccc(/C=N/NC(=O)Cc2ccccc2)o1	EBV gp42 inh 89
CCCS(=O)(=O)c1cn2cccc(N)c2c1S(=O)(=O)CCC	GLD-1 TGE inh 85.9, BCLXL inh 98.3
COc1ccccc1NC(=O)NNC(=O)CCc1ccccc1	none (no result: EBV gp42 inh)
O=C(CCS(=O)(=O)c1ccccc1)Nc1ccc(-c2nc3ccccc3s2)c(O)c1	BCLXL inh 35.8
Cc1ccc2[nH]c(=O)c(CN(Cc3cccnc3)Cc3nnnn3CC3CCCO3)cc2c1 (configuration not stated)	none
N#Cc1c(N(CCO)CCO)nc(N)c2c(N)nc3c(c12)CC(=O)N3Cc1cccs1	BCLXL inh 63
O=C(NN1C(=O)/C(=C/C=C/c2ccco2)SC1=S)c1ccccc1O	none
CC(C(=O)Nc1cccnc1)N1C(=O)C2C3C=CC(C3)C2C1=O (configuration not stated)	BCLXL inh 89.2
CC(=C/c1ccccc1)/C=N/NC(=O)c1cnccn1	EBV gp42 inh 144
CC1=C/C(=C(/c2cc(C)c(O)c(Br)c2)c2ccccc2S(=O)(=O)O)C=C(Br)C1=O	BCLXL inh 41.3 (no result: EBV gp42 inh)
CN(C)c1ccc2nc3ccc(=[N+](C)C)cc-3sc2c1	MEX-5 binding -33
COc1ccc2nc(SCC(C)=O)c(C#N)cc2c1	BCLXL inh 32, MEX-5 binding inconclusive
O=C(c1ccc(Cl)c(S(=O)(=O)N2CCOCC2)c1)N1CCN(c2ccccc2)CC1	none (no result: EBV gp42 inh)
CCC1(CC)NC(=O)N(CC(=O)OCC(=O)Nc2cc(OC)ccc2OC)C1=O	none (no result: EBV gp42 inh, MEX-5 binding)
Cc1sc(NC(=O)CSc2n[nH]c(N)n2)c(C#N)c1C	none (no result: EBV gp42 inh, GLD-1 TGE inh, BCLXL inh, MEX-5 binding)
CCOc1ccc(S(=O)(=O)N2CCOCC2)cc1NC(=O)CN1C(=O)NC(C)(c2ccccc2)C1=O (configuration not stated)	none (no result: EBV gp42 inh)
COc1ccccc1N1C(=O)S/C(=C\c2ccc(C)s2)C1=O	MEX-5 binding -31.8 (no result: EBV gp42 inh)
Cc1ccc(/C=C2\Sc3ccccc3C2=O)s1	EBV gp42 inh 94.0
O=C(NCC(c1ccccc1Cl)N1CCCC1)C1CCN(C(=O)Nc2ccccc2)CC1 (configuration not stated)	none (no result: EBV gp42 inh, MEX-5 binding)
Cc1cccc(/C=N/n2c(C)nc3ccccc3c2=O)c1	none (no result: EBV gp42 inh)
CC(C)N1C(=S)SC(C)(C)C1n1oc(=O)n(-c2cccc(Cl)c2)c1=O (configuration not stated)	BCLXL inh 129
COc1ccc(NC(=O)c2sc3nc(-c4cccnc4)ccc3c2N)cc1OC	BCLXL inh 48, MEX-5 binding inconclusive
CC[C@H](C)/C=C(C)/C=C/C1=CC2=CC(=O)[C@]3(C)OC(=O)[C@@H](C(C)=O)[C@@H]3C2=CO1	GLD-1 TGE inh 34.0, BCLXL inh 37.8
CC1Oc2cc3oc4c(O)c(O)ccc4c(=O)c3c(O)c2C1(C)C (configuration not stated)	GLD-1 TGE inh 31 (no result: EBV gp42 inh)
O=C(COC(=O)C1CCN(C(=O)c2ccc(Cl)cc2)CC1)Nc1ccccc1F	none (no result: EBV gp42 inh, MEX-5 binding)
O=C1S/C(=C/c2ccc(N3CCOCC3)o2)C(=O)N1Cc1ccc(F)cc1	none
COc1cc([N+](=O)[O-])ccc1-c1ccc(/C=N/NC(=O)c2ccccc2O)o1	EBV gp42 inh 67 (no result: GLD-1 TGE inh, BCLXL inh, E coli Lon inh)
CCCCN1C(=O)C2Cc3c([nH]c4ccccc34)CN2C1=S (configuration not stated)	EBV gp42 inh 51.9, GLD-1 TGE inh 44.5, MEX-5 binding -27.9
O=C1NC2c3c(Cl)sc(Cl)c3C(=O)C2O1 (configuration not stated)	none (no result: EBV gp42 inh, GLD-1 TGE inh, BCLXL inh, MEX-5 binding)
O=c1c(-c2ccco2)[n+]([O-])c2ccccc2n1OCc1c(F)cccc1F	none
CC1CN(S(=O)(=O)c2ccccc2)C(C)N1C(=O)N1CCOCC1 (configuration not stated)	none (no result: EBV gp42 inh)
CCOC(=O)CC(=O)CSC1=C(C#N)C(c2ccccc2OC)CC(=O)N1 (configuration not stated)	BCLXL inh 31
CCC(=O)Nc1nc2n(n1)C(c1ccc(OC)cc1)C=C(c1ccccc1)N2 (configuration not stated)	EBV gp42 inh 60, GLD-1 TGE inh 51, BCLXL inh 60 (no result: E coli Lon inh)
Nc1c(C(=O)NCC2CCCO2)sc2nc3c(c(-c4ccco4)c12)CC/C3=C\c1ccco1 (configuration not stated)	EBV gp42 inh 98.2 (no result: GLD-1 TGE inh, BCLXL inh, MEX-5 binding)
CCCc1[nH]nc2c1C1(CCN(C(=O)OCc3ccccc3)CC1)C(C#N)=C(N)O2	none
N#Cc1ccc(-c2cccnc2)nc1SCC(=O)c1ccccc1	BCLXL inh 36
CCN1CCn2c3c(c4cccc(C)c42)CCCC31 (configuration not stated)	none (no result: EBV gp42 inh)
Cc1ccc(S(=O)(=O)N2CN(Cc3ccco3)c3nc4ccccc4nc32)cc1	none
CCN1C(=O)/C(=C2\SC(=S)N(NC(=O)c3ccccc3O)C2=O)c2ccccc21	MEX-5 binding -40
C=CC1=C2C=C(C3CC3)N(C3CC3)C=C2C(=O)C(C)(OC(=O)c2ccco2)C1=O (configuration not stated)	BCLXL inh 31 (no result: EBV gp42 inh)
CCCCC(=O)N1CCN(c2nc3ccc(Cl)cc3s2)CC1	none (no result: EBV gp42 inh)
Cn1c(N2CCCCC2)nc2c1c(=O)[nH]c(=O)n2C	none
N=c1c(S(=O)(=O)c2ccc(Cl)cc2)cc2c(=O)n3ccccc3nc2n1C1CCCC1	MEX-5 binding -35 (no result: EBV gp42 inh)
CCOC(=O)C1=C(C)C(c2ccccc2OC)NC(=S)N1 (configuration not stated)	none
Cc1ccc(CNC(=O)C2(C)CCN2C(=O)Cc2ccc(-c3ccccc3)cc2)cc1 (configuration not stated)	none (no result: EBV gp42 inh, GLD-1 TGE inh, BCLXL inh, MEX-5 binding)
Nc1ccc2nc(CN3CCOCC3)[nH]c2c1	MEX-5 binding -63.8
CCCCNC(=S)N(C)/N=C/c1sc(N2CCCCC2)nc1-c1cccs1	BCLXL inh 39 (no result: E coli Lon inh)
O=C1NC(=Nc2ccccc2)/C(=C/c2ccco2)S1	BCLXL inh 42.2
COc1ccc(C2Nc3ccccc3NC3=C2C(=O)CC(C)(C)C3)cc1OC (configuration not stated)	none (no result: EBV gp42 inh)
CCOC(=O)C1=C(N)Oc2cc(O)ccc2C1c1ccc(C)cc1 (configuration not stated)	none (no result: EBV gp42 inh)
COc1ccc(/C=c2\sc3nc(-c4ccccc4OC)nn3c2=O)c(OC)c1	MEX-5 binding -33
CC(=O)OC[C@@H]1CN(Cc2ccccc2)C[C@H](n2cnc3c(NCC(C)C)ncnc32)O1	none (no result: EBV gp42 inh, GLD-1 TGE inh, BCLXL inh, MEX-5 binding)
COc1ccc(N=C2NC(=O)S/C2=C\c2ccc(N(C)C)cc2)cc1	EBV gp42 inh 95
Nc1ncnc(NNC(=O)CNC(=O)c2c(F)cccc2Cl)c1[N+](=O)[O-]	MEX-5 binding -66
CC1(Cc2cccc(C(F)(F)F)c2)C(=O)Nc2ccc(-c3ccc(F)c(Cl)c3)cc21 (configuration not stated)	none (no result: EBV gp42 inh, GLD-1 TGE inh, BCLXL inh, MEX-5 binding)
Cc1ccccc1C1C(C#N)=C2NC(=O)c3c(sc4c3CCCCC4)N2C2=C1C(=O)CC(C)(C)C2 (configuration not stated)	GLD-1 TGE inh 101.1, MEX-5 binding inconclusive (no result: E coli Lon inh)
Cc1ccc(CNC(=O)c2ccc3c(=O)c(O)c(-c4ccc(C)cc4)[nH]c3c2)cc1	none
Cc1c(C(=O)N2CCCCC2)oc2ccc(Br)cc12	none (no result: EBV gp42 inh)
Cc1csc(NC(=O)CN(C)S(=O)(=O)c2cccc3cccnc23)n1	none
COc1cccc(N=Nc2c(=O)[nH]n3c(=O)cc(C)[nH]c23)c1	MEX-5 binding -32.4
O=C(N=Nc1ccc(NOC(=O)c2ccccc2Br)cc1)c1ccccc1O	EBV gp42 inh 51.1 (no result: E coli Lon inh)
O=C(c1ccco1)N1CCN(c2nc3ccccc3n3nnnc23)CC1	BCLXL inh 41

Screening data (PubChem BioAssay)
